Results reported in PubChem BioAssay (NCI).
The panel holds about 79,000 compounds, 15% with a hit somewhere; the sample as a whole holds those more often. Calls of active or inactive are those of the source. Rule as the data show it: active = growth inhibition above about 70%; inactive = the rest. Where a SMILES comes first, the peptide text is derived from it.

Tests used:
[1] = NCI Yeast Anticancer Drug Screen. Data for the rad50 strain (AID 155);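 also: 0% = growth of vehicle-only cultures of the same strain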; conditions: S. cerevisiae rad50 strain growth inhibition; at 50.0 µM; stronger effect = higher value
Outline: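 Compounds were tested on a yeast strain with an engineered DNA damage repair alteration; the reported value is growth inhibition normalised to vehicle treatment.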

[2] = NCI Yeast Anticancer Drug Screen. Data for the mec2-1 strain (AID 157); conditions: S. cerevisiae mec2-1 strain, at 50.0 µM, stronger effect = higher value
Outline: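 Compounds were applied to mec2-1 yeast cells. Their growth was then compared with that of vehicle-treated cultures to give growth inhibition.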

[3] = NCI Yeast Anticancer Drug Screen. Data for the sgs1 mgt1 strain (AID 161);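 also: 0% = growth of cultures given vehicle only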; conditions: S. cerevisiae sgs1 mgt1 strain, at 50.0 µM, stronger effect = higher value
Outline: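 This yeast growth screen uses a strain with defined DNA-repair lesions; compound-treated growth is compared with vehicle-treated growth.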

[4] = NCI Yeast Anticancer Drug Screen. Data for the cln2 rad14 strain (AID 165);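 also: 0% = growth equal to vehicle treated cultures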; conditions: S. cerevisiae cln2 rad14 strain, at 50.0 µM, stronger effect = higher value
Outline: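 Strain: cln2 rad14 yeast, altered in cell cycle control and DNA damage repair. Read-out: growth inhibition vs vehicle.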

[5] = NCI Yeast Anticancer Drug Screen. Data for the bub3 strain (AID 167); conditions: S. cerevisiae bub3 mutant strain, at 50.0 µM, stronger effect = higher value
Outline: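 Growth of a checkpoint-deficient yeast mutant is measured after compound exposure. Values represent inhibition relative to vehicle.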

[6] = NCI Yeast Anticancer Drug Screen. Data for the mlh1 rad18 strain (AID 175); conditions: S. cerevisiae mlh1 rad18 strain growth inhibition; at 50.0 µM; stronger effect = higher value
Outline: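 A repair-deficient yeast strain is exposed to test compound, and growth is scored relative to vehicle-treated controls.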

Measured: growth inhibition

CC(C)/C=C1\CCC(CN(C)C)C1=O (stereo not given)
inactive: [1] 30.4% | [2] 56.1% | [3] 68.8% | [4] 31.4%
active: [5] 75% | [6] 85.8%

CC(C)C(=O)CC(c1ccc(Cl)cc1)N1N=C(C(C)C)CC1c1ccc(Cl)cc1 (stereo not given)
inactive: [1] 8.05% | [2] 15.2% | [3] 6.95% | [4] -27.4% | [5] 40% | [6] 14.4%

Oc1ccc(C2CCCC2)cc1
inactive: [1] -9.15% | [2] -30.1% | [3] -22.1% | [4] -14.7% | [5] -12.7% | [6] -17.4%

N=C1N=Nc2nc(C(C(=O)c3cccs3)c3nc4n(c3O)C(=N)N=N4)c(O)n21 (stereo not given)
inactive: [1] -5.1% | [2] 17.1% | [3] -1.25% | [4] -15.3% | [5] 1.7% | [6] -12.3%

CN(C)/C(N)=N\C(N)=Nc1cc2ccccc2c2ccccc12
inactive: [1] 1.3% | [2] -9.55% | [3] -0.2% | [4] -23.2% | [5] 2.25% | [6] -0.55%

Cn1c(NC(=O)C(=O)NC23CC4CC(CC(C4)C2)C3)nc2ccccc21
inactive: [1] -1.9% | [2] -11.4% | [3] -9.7% | [4] 5.8% | [5] -7.25% | [6] 8.55%

COC(=O)C1(CC(=O)c2ccc(Cl)cc2)NC(=S)NC(=O)C1C#N (stereo not given)
inactive: [1] 13.6% | [2] 12.6% | [3] 8% | [4] 7.95% | [5] -10.9% | [6] 22.5%

O=[N+]([O-])c1ccc(Nc2ccccc2)c2nonc12
inactive: [1] -22.2% | [2] 4.45% | [3] -0.1% | [4] 26.4% | [5] 13.8% | [6] 29.4%

CC1(C)CCCOc2cccc(c2)OCCCC(C)(C)C1=O
inactive: [1] 14.5% | [2] -1.7% | [3] -9.05% | [4] 27.1% | [5] 28.8% | [6] 25.9%

Cc1c(C(=O)C/C(=N\O)C(=O)Nc2cc(Cl)c(Cl)cc2Cl)[n+](=O)c2ccccc2n1[O-]
inactive: [1] 21.8% | [2] 14.3% | [3] 22.1% | [4] 14.7% | [5] 21.4% | [6] 32.4%

Cc1nn2c(-c3ccccc3)cnnc2c1-c1ccccc1
inactive: [1] -19.4% | [2] -21.1% | [3] -12.8% | [4] -26.1% | [5] 6.75% | [6] -10.8%

C=CCN(CC=C)C(=O)Nc1cccc2c(NC(=O)N(CC=C)CC=C)cccc12
inactive: [1] -24% | [2] -23.6% | [3] -17.5% | [4] 4.5% | [5] -21.8% | [6] -23.4%

COc1ccc(-c2cc(=O)c3c(OC)cccc3o2)c(OC)c1OC
inactive: [1] -8.9% | [2] -12.7% | [3] -3.5% | [4] 0.95% | [5] -11.2% | [6] 9.8%

COCC1(c2ccccc2)NC(=O)N(C)C1=O (stereo not given)
inactive: [1] -3.05% | [2] -2.15% | [3] -1.35% | [4] -9.15% | [5] -7.35% | [6] -2%

N#CCC1C2CC3C(C2=O)C13 (stereo not given)
inactive: [1] -0.6% | [2] 5.85% | [3] -2.2% | [4] 22.4% | [5] 4.65% | [6] -39.8%

O=C(O)C1C(c2ccccc2)CC(=O)N1c1ccc(Cl)cc1 (stereo not given)
inactive: [1] 1.55% | [2] 8.25% | [3] 5.75% | [4] 1.1% | [5] 19.6% | [6] -7.6%

CC(C)CCCC(C)C1CCC2C3CCC(O)C(C)(CCCO)C3CCC12C (stereo not given)
inactive: [1] 2% | [2] -3.85% | [3] 11.9% | [4] 32.1% | [5] 15.3% | [6] 13.7%

O=c1c2ccccc2nc2sc3nc4ccccc4c(=O)n3n12
inactive: [1] 4% | [2] -10.8% | [3] -8.85% | [4] -56% | [5] -4.2% | [6] -11.8%

N#CC1=C2CCCC(C#N)=C2CCC1
inactive: [1] 0.95% | [2] -1% | [3] -4.55% | [4] -40.1% | [5] -21.3% | [6] -13.8%

NC(CC(=O)O)c1ccc(Cl)cc1 (stereo not given)
inactive: [1] -22.5% | [2] -23.3% | [3] -14.4% | [4] -8.3% | [5] 0.3% | [6] 7%

CC(=O)c1ccc[cH-]1.[Fe+2].c1cc[cH-]c1
inactive: [1] 13.5% | [2] 9.75% | [3] 12.9% | [4] 4.25% | [5] 23.2% | [6] 11.3%

Cc1ccc(CN(C)C)c(C(O)c2ccccc2)c1 (stereo not given)
inactive: [1] 14.9% | [2] -0.75% | [3] -0.1% | [4] 11.1% | [5] 6.6% | [6] -2.45%

CC(=O)Nc1ncc(Br)s1
inactive: [1] 6.75% | [2] 6.05% | [3] -18.4% | [4] -13.8% | [5] -9.4% | [6] 5.3%

Brc1ccc(-c2ccc(-c3ccc(Br)cc3)s2)cc1
inactive: [1] 30.4% | [2] 13.8% | [3] 36.5% | [4] 19.8% | [5] -1.55% | [6] 4%

CCCOc1ccc(C(=O)C(=O)c2ccccc2)cc1
inactive: [1] 13.4% | [2] -0.2% | [3] -3.95% | [4] 0.8% | [5] 11.4% | [6] 7%

CC1=NN(c2nc(N)nc(CN3CCOCC3)n2)C(C)(C)C1
inactive: [1] 30.1% | [2] 3.5% | [3] 17.4% | [4] 20.6% | [5] 5.75% | [6] -2.05%

COc1cc(/C=C2\Cc3ccccc3C2=O)cc(OC)c1OC
inactive: [1] -13% | [2] -14.8% | [3] -15.8% | [4] 18.3% | [5] -14.1% | [6] -13.1%

COC(=O)C1=C(C(=O)OC)N(C(C)C)[C@H]2C(C(=O)OC)=C(C(=O)OC)N(C(C)C)[C@@H]12
inactive: [1] 0.2% | [2] -9.75% | [3] -19.4% | [4] 5.75% | [5] -34.8% | [6] 13.3%

CC1(C)C=C(C(=O)O)C(C)(C)N1O
inactive: [1] -8.95% | [2] -25.8% | [3] 5.65% | [4] 6.9% | [5] 14.3% | [6] 2.25%

COc1ccccc1C1OC2=C(Nc3ccc([N+](=O)[O-])cc3N2)C1=O (stereo not given)
inactive: [1] 12.2% | [2] 10.4% | [3] 27.9% | [4] 16.6% | [5] 16.9% | [6] 28.1%

Cc1nc2ccc(C(F)(F)F)cc2nc1Nc1ccc(Cl)c(Cl)c1
inactive: [1] 20.2% | [2] 27.4% | [3] 47.6% | [4] 15.2% | [5] 6.95% | [6] 34%

COc1ccc2c(c1)OC1(OCCO1)[C@@H]1C2CC[C@@]2(C)C1CCC21OCCO1 (stereo not given in full)
inactive: [1] 48.2% | [2] 17.9% | [3] 38.9% | [4] 28.8% | [5] 15.8% | [6] 58.5%

O=C(c1nc2cc([N+](=O)[O-])ccc2[nH]c1=O)C(O)c1ccco1 (stereo not given)
inactive: [1] -8.65% | [2] -25.4% | [3] -25.2% | [4] 13.9% | [5] -35% | [6] -6.35%

CC(=O)Oc1c(C)cc2c(c1C)C(C)CN2C(C)=O (stereo not given)
inactive: [1] 3.95% | [2] -33.8% | [3] -24.6% | [4] -18.9% | [5] -22.4% | [6] -10.6%

CC(C)CC(N)C(=O)NC(C)C(=O)NC(CC(C)C)C(=O)O (stereo not drawn) (H-Leu-Ala-Leu-OH; configuration not given here)
inactive: [1] 5.95% | [2] 21.4% | [3] 10.9% | [4] 1.9% | [5] 0.5% | [6] -3.1%

CC(=O)OC1COC(n2cnc3c(N)ncnc32)C(OC(C)=O)C1OC(C)=O (stereo not given)
inactive: [1] 5.3% | [2] -5.15% | [3] 2.3% | [4] -26.1% | [5] 1.2% | [6] -4.2%

CCCCCCCCCCCCCCCCc1c(C(=O)OC)[nH]c(=S)[nH]c1=O
inactive: [1] -49% | [2] -18.2% | [3] -21.9% | [4] -2.8% | [5] -29.1% | [6] -11.3%

COc1ccccc1NC(C)=O
inactive: [1] 8.15% | [2] 5.8% | [3] 0.15% | [4] 6% | [5] 11.4% | [6] -30.4%

O=C(O)c1ccccc1N1C(=O)c2ccccc2C1=O
inactive: [1] 4.95% | [2] -33.2% | [3] -4.1% | [4] 8.2% | [5] 11.2% | [6] -1.55%

CCN(CC)Cc1cc(Nc2cc(C)nc(/N=C(\N)Nc3cc(Cl)cc(Cl)c3)n2)ccc1O
active: [1] 95.2% | [3] 97.2% | [6] 91.1%
inactive: [2] 69.2% | [4] 10.2% | [5] 7.95%
